Measurements: PMC7862700, “An all-to-all approach to the identification of sequence-specific readers for epigenetic DNA modifications on cytosine”

Tests used:
Assay in all cases: DAPPL (digital affinity profiling via proximity ligation, sequencing); 10 mM Tris-HCl pH 7.5, 50 mM NaCl, 1 mM DTT, 4% glycerol, room temperature, 30 min; GST-TFs on glutathione beads, 16-mer random dsDNA library, 0.1% formaldehyde crosslink after washing; high values mean tight binding
FEV = molecular target: T1, FEV (Homo sapiens, UniProt Q99581 1-238); settings: protein: recombinant; tags: N-terminal GST; dsDNA, one strand shown
T1 sequence: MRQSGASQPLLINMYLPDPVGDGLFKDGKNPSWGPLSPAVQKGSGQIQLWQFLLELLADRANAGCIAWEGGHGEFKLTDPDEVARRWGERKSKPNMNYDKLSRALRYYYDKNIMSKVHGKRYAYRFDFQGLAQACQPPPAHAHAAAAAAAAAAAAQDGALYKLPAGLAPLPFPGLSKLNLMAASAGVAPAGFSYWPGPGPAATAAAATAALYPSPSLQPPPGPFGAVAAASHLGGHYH
Outline: (§1)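 Each value of binding signal is a hexamer's read frequency for a factor divided by the same hexamer's frequency in the tag-only sample. Barcoded, bead-captured GST fusions of human transcription factors made in yeast were pooled with that sample and incubated with 200 nmole of a random double-stranded 16-mer DNA library in Tris/NaCl/DTT/glycerol buffer at room temperature for 30 min. Washing, 0.1% formaldehyde crosslinking, proximity ligation, PCR and Illumina NextSeq500 sequencing followed.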

ETV5 = ETV5 (Homo sapiens, UniProt P41161 1-510); settings: protein: recombinant; tags: N-terminal GST; dsDNA, one strand shown
Chain of ETV5 (P41161 whole entry): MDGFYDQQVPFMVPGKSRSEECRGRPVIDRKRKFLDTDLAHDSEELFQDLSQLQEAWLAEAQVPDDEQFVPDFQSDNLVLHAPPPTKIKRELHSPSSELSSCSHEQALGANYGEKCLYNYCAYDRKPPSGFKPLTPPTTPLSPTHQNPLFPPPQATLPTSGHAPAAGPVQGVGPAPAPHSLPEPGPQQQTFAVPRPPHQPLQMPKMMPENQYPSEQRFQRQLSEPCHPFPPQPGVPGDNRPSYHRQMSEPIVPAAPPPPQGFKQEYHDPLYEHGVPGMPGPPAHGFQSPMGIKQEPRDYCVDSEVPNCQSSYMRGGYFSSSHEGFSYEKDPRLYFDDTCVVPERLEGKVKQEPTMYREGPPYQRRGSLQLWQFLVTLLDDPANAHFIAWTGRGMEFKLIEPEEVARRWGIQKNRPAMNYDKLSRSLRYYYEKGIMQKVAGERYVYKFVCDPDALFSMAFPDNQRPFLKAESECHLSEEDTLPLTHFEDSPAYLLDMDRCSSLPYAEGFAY
Outline: as §1

HSF1 = HSF1 (Homo sapiens, UniProt Q00613 1-529); settings: protein: recombinant; tags: N-terminal GST; chain copies: 3; dsDNA, one strand shown
Chain of HSF1 (Q00613 whole entry): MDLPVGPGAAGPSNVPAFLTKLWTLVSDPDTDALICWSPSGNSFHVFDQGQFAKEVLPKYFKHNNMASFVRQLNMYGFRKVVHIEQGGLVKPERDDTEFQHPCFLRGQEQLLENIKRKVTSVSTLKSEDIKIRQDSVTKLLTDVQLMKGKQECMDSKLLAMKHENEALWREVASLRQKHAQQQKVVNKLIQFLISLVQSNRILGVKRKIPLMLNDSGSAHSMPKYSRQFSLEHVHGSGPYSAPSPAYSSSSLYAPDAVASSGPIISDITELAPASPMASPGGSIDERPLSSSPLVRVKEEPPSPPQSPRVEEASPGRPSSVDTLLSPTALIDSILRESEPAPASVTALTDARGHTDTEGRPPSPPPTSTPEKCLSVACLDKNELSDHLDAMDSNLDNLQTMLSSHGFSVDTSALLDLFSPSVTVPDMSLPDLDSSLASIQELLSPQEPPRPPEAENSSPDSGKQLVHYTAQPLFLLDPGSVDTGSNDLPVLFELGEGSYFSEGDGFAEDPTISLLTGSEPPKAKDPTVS
Outline: as §1

SPIC = molecular target: T2, SPIC (Homo sapiens, UniProt Q8N5J4 1-248); settings: protein: recombinant; tags: N-terminal GST; dsDNA, one strand shown
T2 sequence: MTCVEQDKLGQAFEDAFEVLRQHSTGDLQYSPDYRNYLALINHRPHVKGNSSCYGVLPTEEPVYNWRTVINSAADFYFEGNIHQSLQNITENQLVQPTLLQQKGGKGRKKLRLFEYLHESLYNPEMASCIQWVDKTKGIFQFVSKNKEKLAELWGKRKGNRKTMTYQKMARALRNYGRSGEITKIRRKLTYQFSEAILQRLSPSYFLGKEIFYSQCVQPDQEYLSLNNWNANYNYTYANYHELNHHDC
Outline: as §1

ELF4 = ELF4 (Homo sapiens, UniProt Q99607 1-663); settings: protein: recombinant; tags: N-terminal GST; dsDNA, one strand shown
Chain of ELF4 (Q99607 whole entry): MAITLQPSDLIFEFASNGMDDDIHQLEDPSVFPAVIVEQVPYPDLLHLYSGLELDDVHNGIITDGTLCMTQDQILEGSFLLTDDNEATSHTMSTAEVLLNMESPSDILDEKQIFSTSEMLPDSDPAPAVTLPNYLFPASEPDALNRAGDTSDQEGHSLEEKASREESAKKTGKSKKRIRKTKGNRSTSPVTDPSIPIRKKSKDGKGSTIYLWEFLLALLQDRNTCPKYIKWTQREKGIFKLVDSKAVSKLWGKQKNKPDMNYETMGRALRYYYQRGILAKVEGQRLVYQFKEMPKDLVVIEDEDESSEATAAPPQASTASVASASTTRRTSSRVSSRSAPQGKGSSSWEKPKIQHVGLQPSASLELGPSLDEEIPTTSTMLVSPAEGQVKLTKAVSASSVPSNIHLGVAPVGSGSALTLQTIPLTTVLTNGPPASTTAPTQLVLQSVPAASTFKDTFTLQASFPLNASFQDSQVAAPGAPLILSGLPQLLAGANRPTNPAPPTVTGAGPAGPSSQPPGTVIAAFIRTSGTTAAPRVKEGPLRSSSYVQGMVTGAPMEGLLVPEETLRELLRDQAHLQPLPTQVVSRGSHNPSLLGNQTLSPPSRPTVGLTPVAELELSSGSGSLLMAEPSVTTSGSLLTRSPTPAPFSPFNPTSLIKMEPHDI
Outline: as §1

ELK4 = molecular target: T3, ELK4 (Homo sapiens, UniProt P28324-2 1-405); settings: protein: recombinant; tags: N-terminal GST; dsDNA, one strand shown
T3 sequence: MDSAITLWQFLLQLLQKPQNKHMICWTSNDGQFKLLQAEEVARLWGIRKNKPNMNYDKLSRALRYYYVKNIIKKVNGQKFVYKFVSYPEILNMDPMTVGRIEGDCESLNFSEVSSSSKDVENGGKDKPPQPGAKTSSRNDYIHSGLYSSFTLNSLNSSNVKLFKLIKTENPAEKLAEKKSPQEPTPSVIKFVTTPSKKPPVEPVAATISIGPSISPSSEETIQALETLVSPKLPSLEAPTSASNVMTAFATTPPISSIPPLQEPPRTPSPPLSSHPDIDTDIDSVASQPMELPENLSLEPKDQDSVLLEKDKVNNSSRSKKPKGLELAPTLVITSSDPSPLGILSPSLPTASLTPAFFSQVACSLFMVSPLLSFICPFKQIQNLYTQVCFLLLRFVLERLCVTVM
Outline: as §1

ETV2 = molecular target: T4, ETV2 (Homo sapiens, UniProt O00321 1-342); settings: protein: recombinant; tags: N-terminal GST; dsDNA, one strand shown
T4 sequence: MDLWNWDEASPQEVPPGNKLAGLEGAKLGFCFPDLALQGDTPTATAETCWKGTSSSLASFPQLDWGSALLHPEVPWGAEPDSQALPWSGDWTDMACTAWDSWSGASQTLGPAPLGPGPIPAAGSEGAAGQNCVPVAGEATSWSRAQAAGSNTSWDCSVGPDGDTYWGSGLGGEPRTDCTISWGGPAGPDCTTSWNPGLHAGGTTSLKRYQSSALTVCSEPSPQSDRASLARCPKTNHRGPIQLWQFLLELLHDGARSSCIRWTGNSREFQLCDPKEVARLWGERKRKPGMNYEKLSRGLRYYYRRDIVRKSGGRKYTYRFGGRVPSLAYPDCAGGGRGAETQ
Outline: as §1

ELF3 = molecular target: T5, ELF3 (Homo sapiens, UniProt P78545 1-371); settings: protein: recombinant; tags: N-terminal GST; dsDNA, one strand shown
T5 sequence: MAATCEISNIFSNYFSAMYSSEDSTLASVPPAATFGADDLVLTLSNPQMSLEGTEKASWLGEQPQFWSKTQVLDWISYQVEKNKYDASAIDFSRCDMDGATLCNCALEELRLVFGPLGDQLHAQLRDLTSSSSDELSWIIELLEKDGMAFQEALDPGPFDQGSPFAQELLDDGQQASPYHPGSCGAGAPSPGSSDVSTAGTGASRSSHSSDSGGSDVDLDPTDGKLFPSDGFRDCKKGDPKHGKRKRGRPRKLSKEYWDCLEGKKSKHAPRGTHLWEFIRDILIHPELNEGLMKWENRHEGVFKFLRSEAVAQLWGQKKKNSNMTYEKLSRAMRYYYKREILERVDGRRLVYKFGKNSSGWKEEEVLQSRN
Outline: as §1

CRX = CRX (Homo sapiens, UniProt O43186 1-299); settings: protein: recombinant; tags: N-terminal GST; dsDNA, one strand shown
Chain of CRX (O43186 whole entry): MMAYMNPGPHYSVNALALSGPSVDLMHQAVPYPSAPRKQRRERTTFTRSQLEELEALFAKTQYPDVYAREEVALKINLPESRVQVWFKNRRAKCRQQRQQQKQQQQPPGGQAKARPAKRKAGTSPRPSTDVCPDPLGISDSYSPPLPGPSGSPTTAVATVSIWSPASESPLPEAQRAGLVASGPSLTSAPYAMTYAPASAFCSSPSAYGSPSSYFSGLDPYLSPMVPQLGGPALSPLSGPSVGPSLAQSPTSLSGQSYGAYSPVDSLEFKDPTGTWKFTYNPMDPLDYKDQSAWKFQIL
Outline: as §1

ETV1 = ETV1 (Homo sapiens, UniProt P50549 1-477); settings: protein: recombinant; tags: N-terminal GST; dsDNA, one strand shown
Chain of ETV1 (P50549 whole entry): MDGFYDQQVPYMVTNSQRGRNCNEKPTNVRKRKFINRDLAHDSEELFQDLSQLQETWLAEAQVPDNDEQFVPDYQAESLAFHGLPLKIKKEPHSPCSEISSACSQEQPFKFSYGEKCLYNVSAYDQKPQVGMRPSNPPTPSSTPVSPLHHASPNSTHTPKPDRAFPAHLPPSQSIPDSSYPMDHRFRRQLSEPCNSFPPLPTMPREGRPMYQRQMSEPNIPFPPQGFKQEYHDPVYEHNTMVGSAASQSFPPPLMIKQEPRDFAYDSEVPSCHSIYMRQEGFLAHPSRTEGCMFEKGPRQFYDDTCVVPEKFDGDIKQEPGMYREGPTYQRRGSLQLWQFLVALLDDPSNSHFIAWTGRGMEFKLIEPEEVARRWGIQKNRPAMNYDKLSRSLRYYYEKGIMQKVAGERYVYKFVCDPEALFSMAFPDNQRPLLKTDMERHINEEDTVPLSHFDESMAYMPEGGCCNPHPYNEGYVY
Outline: as §1

ACCCTC
binding signal (FEV): 1.15 fold enrichment (6-mer frequency, TF over GST control) | binding signal (ETV5): 1.2 fold enrichment (6-mer frequency, TF over GST control) | binding signal (HSF1): 1.11 fold enrichment (6-mer frequency, TF over GST control) | binding signal (SPIC): 1.24 fold enrichment (6-mer frequency, TF over GST control) | binding signal (ELF4): 1.25 fold enrichment (6-mer frequency, TF over GST control) | binding signal (ELK4): 1.01 fold enrichment (6-mer frequency, TF over GST control) | binding signal (ETV2): 1.15 fold enrichment (6-mer frequency, TF over GST control) | binding signal (ELF3): 1.12 fold enrichment (6-mer frequency, TF over GST control) | binding signal (CRX): 1.11 fold enrichment (6-mer frequency, TF over GST control) | binding signal (ETV1): 1.14 fold enrichment (6-mer frequency, TF over GST control)
